Data from the supplement of paper PMC12645437, “Orthogonal IMiD-Degron Pairs Induce Selective Protein Degradation in Cells” (ACS Chemical Biology, 2025).
In all, about 8,300 sequences were measured (“log2 fold change of degron read counts, EGFP-low vs EGFP+ sorted cells (limma voom), compound-induced degradation”: median about -1.1, highest 2% from about 3.2 on). The list comes from a sample in which the highest values are over-represented; it also holds similar and randomly drawn sequences.

T1: CRBN, Q96SW2
T1 chain: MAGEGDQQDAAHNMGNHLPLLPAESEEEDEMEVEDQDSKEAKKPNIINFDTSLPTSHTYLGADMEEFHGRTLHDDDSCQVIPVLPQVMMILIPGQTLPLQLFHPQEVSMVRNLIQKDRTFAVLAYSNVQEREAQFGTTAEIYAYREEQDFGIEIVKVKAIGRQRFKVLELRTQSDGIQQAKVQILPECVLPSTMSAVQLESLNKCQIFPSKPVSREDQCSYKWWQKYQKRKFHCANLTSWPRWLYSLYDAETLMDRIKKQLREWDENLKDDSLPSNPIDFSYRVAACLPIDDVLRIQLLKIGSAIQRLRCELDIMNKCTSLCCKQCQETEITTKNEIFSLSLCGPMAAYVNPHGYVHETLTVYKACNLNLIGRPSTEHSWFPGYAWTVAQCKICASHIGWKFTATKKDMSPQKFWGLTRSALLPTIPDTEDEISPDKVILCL

B1: 46F_47H_49P_50I_52G_53H_54H_55F_67L_, Q9UKT9 (peptide)
chain: FHCPICGHHFTQKGNLLRHIKL
B2: 46F_47D_49N_50V_52G_53A_54Q_55F_67L_, Q9UKT9 (peptide)
chain: FDCNVCGAQFTQKGNLLRHIKL
B3: 46F_47V_49E_50Q_52G_53A_54G_55F_67L_, Q9UKT9 (peptide)
chain: FVCEQCGAGFTQKGNLLRHIKL
B4: 46F_47K_49P_50I_52G_53H_54R_55F_67L_, Q9UKT9 (peptide)
chain: FKCPICGHRFTQKGNLLRHIKL
B5: 46F_47Q_49D_50I_52G_53A_54F_55F_67L_, Q9UKT9 (peptide)
chain: FQCDICGAFFTQKGNLLRHIKL
B6: 46F_47E_49N_50Q_52G_53R_54D_55F_67L_, Q9UKT9 (peptide)
chain: FECNQCGRDFTQKGNLLRHIKL
B7: 46L_47H_49P_50I_52G_53F_54C_55C_67L_, Q9UKT9 (peptide)
chain: LHCPICGFCCTQKGNLLRHIKL
B8: 46L_47C_49P_50I_52G_53F_54C_55C_67L_, Q9UKT9 (peptide)
chain: LCCPICGFCCTQKGNLLRHIKL
B9: 46L_47V_49P_50I_52G_53F_54C_55C_67L_, Q9UKT9 (peptide)
chain: LVCPICGFCCTQKGNLLRHIKL
B10: 46L_47N_49P_50I_52G_53F_54C_55C_67L_, Q9UKT9 (peptide)
chain: LNCPICGFCCTQKGNLLRHIKL
B11: 46L_47D_49P_50I_52G_53F_54C_55C_67L_, Q9UKT9 (peptide)
chain: LDCPICGFCCTQKGNLLRHIKL
B12: 46L_47Q_49P_50I_52G_53F_54C_55C_67L_, Q9UKT9 (peptide)
chain: LQCPICGFCCTQKGNLLRHIKL
B13: 46L_47W_49P_50I_52G_53F_54C_55C_67L_, Q9UKT9 (peptide)
chain: LWCPICGFCCTQKGNLLRHIKL
B14: 46L_47F_49P_50I_52G_53F_54C_55C_67L_, Q9UKT9 (peptide)
chain: LFCPICGFCCTQKGNLLRHIKL
B15: 46L_47I_49P_50I_52G_53F_54C_55C_67L_, Q9UKT9 (peptide)
chain: LICPICGFCCTQKGNLLRHIKL
B16: 46L_47M_49P_50I_52G_53F_54C_55C_67L_, Q9UKT9 (peptide)
chain: LMCPICGFCCTQKGNLLRHIKL
B17: 46L_47L_49P_50I_52G_53F_54C_55C_67L_, Q9UKT9 (peptide)
chain: LLCPICGFCCTQKGNLLRHIKL
B18: 46L_47Y_49P_50I_52G_53F_54C_55C_67L_, Q9UKT9 (peptide)
chain: LYCPICGFCCTQKGNLLRHIKL
B19: 46F_47V_49N_50V_52G_53A_54R_55F_67L_, Q9UKT9 (peptide)
chain: FVCNVCGARFTQKGNLLRHIKL
B20: 46F_47D_49E_50I_52G_53H_54A_55F_67L_, Q9UKT9 (peptide)
chain: FDCEICGHAFTQKGNLLRHIKL
B21: 46F_47Q_49E_50I_52G_53H_54A_55F_67L_, Q9UKT9 (peptide)
chain: FQCEICGHAFTQKGNLLRHIKL
B22: 46F_47G_49N_50Q_52G_53R_54A_55F_67L_, Q9UKT9 (peptide)
chain: FGCNQCGRAFTQKGNLLRHIKL
B23: 46F_47S_49E_50I_52G_53R_54S_55F_67L_, Q9UKT9 (peptide)
chain: FSCEICGRSFTQKGNLLRHIKL
B24: 46F_47T_49P_50I_52G_53H_54Q_55F_67L_, Q9UKT9 (peptide)
chain: FTCPICGHQFTQKGNLLRHIKL
B25: 46F_47L_49D_50Q_52G_53A_54S_55F_67L_, Q9UKT9 (peptide)
chain: FLCDQCGASFTQKGNLLRHIKL
B26: 46F_47M_49E_50I_52G_53R_54C_55F_67L_, Q9UKT9 (peptide)
chain: FMCEICGRCFTQKGNLLRHIKL
B27: 46F_47T_49D_50Q_52G_53A_54F_55F_67L_, Q9UKT9 (peptide)
chain: FTCDQCGAFFTQKGNLLRHIKL
B28: 46F_47V_49P_50I_52G_53A_54E_55F_67L_, Q9UKT9 (peptide)
chain: FVCPICGAEFTQKGNLLRHIKL
B29: 46F_47Q_49N_50I_52G_53A_54E_55F_67L_, Q9UKT9 (peptide)
chain: FQCNICGAEFTQKGNLLRHIKL
B30: 46F_47Q_49P_50I_52G_53A_54E_55F_67L_, Q9UKT9 (peptide)
chain: FQCPICGAEFTQKGNLLRHIKL
B31: 46F_47N_49N_50I_52G_53A_54E_55F_67L_, Q9UKT9 (peptide)
chain: FNCNICGAEFTQKGNLLRHIKL
B32: 46F_47Y_49N_50I_52G_53A_54E_55F_67L_, Q9UKT9 (peptide)
chain: FYCNICGAEFTQKGNLLRHIKL
B33: 46F_47S_49P_50I_52G_53A_54E_55F_67L_, Q9UKT9 (peptide)
chain: FSCPICGAEFTQKGNLLRHIKL

Biological target: T1, CRBN, Q96SW2
Assay: log2 fold change of degron read counts, EGFP-low vs EGFP+ sorted cells (limma voom), compound-induced degradation; higher = more compound-induced degradation of the degron-EGFP fusion; degrons are variants of IKZF1/3 zinc finger 2; compound dose not given here
Details: Jurkat, 18 h
[1] = compound: compound 19 (5-tert-butyl-thalidomide)
[2] = compound: compound 22 (5-morpholino-thalidomide)
[3] = compound: compound 33 (diphenyl IMiD analogue)
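Further: pooled lentiviral library of zinc finger degron-EGFP fusions in mCherry-positive Jurkat cells, FACS-sorted after compound exposure, with degron abundance counted by next-generation sequencing.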

| Sequence | log2 fold change of degron read counts [1] | log2 fold change of degron read counts [2] | log2 fold change of degron read counts [3] | log2 fold change of degron read counts (compound: thalidomide) |
| --- | --- | --- | --- | --- |
| B1 | -1.89 | -2.04 | -1.22 | -1.88 |
| B2 | -1.58 | -1.29 | -0.82 | -0.778 |
| B3 | -1.4 | -0.248 | 0.586 | 1.2 |
| B4 | -2.63 | -2.88 | -3.36 | -2.52 |
| B5 | -2.31 | -1.64 | 0.643 | 0.872 |
| B6 | -3.19 | -3.55 | -3.13 | -3.35 |
| B7 | 2.7 | 2.71 | 2.46 | 1.82 |
| B8 | 1.74 | 2.1 | 2.79 | 2.63 |
| B9 | 1.02 | 2.52 | 2.24 | 2.97 |
| B10 | 1.6 | 0.635 | 0.926 | 1.15 |
| B11 | 0.0932 | -0.387 | 0.637 | 1.33 |
| B12 | 1.14 | 2.25 | 2.13 | 3.61 |
| B13 | 3.2 | 3.49 | 2.92 | 2.17 |
| B14 | 3.44 | 3.46 | 2.76 | 2.26 |
| B15 | 0.314 | 1.98 | 1.85 | 2.51 |
| B16 | 0.471 | 1.34 | 2.61 | 2.08 |
| B17 | 0.766 | 0.49 | 1.44 | 1.92 |

| Sequence | log2 fold change of degron read counts [1] | log2 fold change of degron read counts [2] | log2 fold change of degron read counts [3] | log2 fold change of degron read counts (compound: thalidomide) |
| --- | --- | --- | --- | --- |
| B18 | 3.56 | 3.56 | 2.91 | 1.99 |
| B19 | -0.689 | 0.0526 | -0.518 | 0.565 |
| B20 | -2.17 | -2.36 | -2.99 | -2.62 |
| B21 | -3.35 | -3.01 | -2.87 | -1.5 |
| B22 | -2.18 | -2.21 | -2.02 | -1.91 |
| B23 | -1.46 | -2.51 | -1.36 | -1.71 |
| B24 | 0.276 | 0.993 | 2.35 | 2.28 |
| B25 | -2 | -2.92 | -1.43 | -3.07 |
| B26 | -2.91 | -2.9 | -1.29 | -1.79 |
| B27 | -2.38 | -2.78 | -2.11 | -2.23 |
| B28 | 0.162 | 2.31 | 1.62 | 2.6 |
| B29 | -1.13 | 0.376 | 1.25 | 3.24 |
| B30 | 1.17 | 1.71 | 2.51 | 3.61 |
| B31 | -0.383 | -1.22 | -0.688 | -0.836 |
| B32 | 1.9 | 1.64 | 0.908 | -1.03 |
| B33 | 1.92 | 1.11 | 1.41 | 1.11 |
